# Test results as given in the supplement of paper PMC11732987, “Enantioselective OTUD7B fragment discovery through chemoproteomics screening and high-throughput optimisation” (Communications Chemistry, 2025).
# A number with no mark means an inactive call.
# How the values were obtained:
# Test in all cases: log2 ratio of Biotin-Ahx-Ub-VS probe labelling (fragment/DMSO); higher = less target engagement (more negative = stronger competition), active = hit call of the paper (q ≤ 0.05, log2 ratio ≤ -1)
# Conditions in all cases: compound concentration: 200 uM; treatment time: 3 h
# UniProt O00507 = molecular target: UniProt O00507
# Sequence of UniProt O00507 (O00507 whole entry, the tested form may be a part): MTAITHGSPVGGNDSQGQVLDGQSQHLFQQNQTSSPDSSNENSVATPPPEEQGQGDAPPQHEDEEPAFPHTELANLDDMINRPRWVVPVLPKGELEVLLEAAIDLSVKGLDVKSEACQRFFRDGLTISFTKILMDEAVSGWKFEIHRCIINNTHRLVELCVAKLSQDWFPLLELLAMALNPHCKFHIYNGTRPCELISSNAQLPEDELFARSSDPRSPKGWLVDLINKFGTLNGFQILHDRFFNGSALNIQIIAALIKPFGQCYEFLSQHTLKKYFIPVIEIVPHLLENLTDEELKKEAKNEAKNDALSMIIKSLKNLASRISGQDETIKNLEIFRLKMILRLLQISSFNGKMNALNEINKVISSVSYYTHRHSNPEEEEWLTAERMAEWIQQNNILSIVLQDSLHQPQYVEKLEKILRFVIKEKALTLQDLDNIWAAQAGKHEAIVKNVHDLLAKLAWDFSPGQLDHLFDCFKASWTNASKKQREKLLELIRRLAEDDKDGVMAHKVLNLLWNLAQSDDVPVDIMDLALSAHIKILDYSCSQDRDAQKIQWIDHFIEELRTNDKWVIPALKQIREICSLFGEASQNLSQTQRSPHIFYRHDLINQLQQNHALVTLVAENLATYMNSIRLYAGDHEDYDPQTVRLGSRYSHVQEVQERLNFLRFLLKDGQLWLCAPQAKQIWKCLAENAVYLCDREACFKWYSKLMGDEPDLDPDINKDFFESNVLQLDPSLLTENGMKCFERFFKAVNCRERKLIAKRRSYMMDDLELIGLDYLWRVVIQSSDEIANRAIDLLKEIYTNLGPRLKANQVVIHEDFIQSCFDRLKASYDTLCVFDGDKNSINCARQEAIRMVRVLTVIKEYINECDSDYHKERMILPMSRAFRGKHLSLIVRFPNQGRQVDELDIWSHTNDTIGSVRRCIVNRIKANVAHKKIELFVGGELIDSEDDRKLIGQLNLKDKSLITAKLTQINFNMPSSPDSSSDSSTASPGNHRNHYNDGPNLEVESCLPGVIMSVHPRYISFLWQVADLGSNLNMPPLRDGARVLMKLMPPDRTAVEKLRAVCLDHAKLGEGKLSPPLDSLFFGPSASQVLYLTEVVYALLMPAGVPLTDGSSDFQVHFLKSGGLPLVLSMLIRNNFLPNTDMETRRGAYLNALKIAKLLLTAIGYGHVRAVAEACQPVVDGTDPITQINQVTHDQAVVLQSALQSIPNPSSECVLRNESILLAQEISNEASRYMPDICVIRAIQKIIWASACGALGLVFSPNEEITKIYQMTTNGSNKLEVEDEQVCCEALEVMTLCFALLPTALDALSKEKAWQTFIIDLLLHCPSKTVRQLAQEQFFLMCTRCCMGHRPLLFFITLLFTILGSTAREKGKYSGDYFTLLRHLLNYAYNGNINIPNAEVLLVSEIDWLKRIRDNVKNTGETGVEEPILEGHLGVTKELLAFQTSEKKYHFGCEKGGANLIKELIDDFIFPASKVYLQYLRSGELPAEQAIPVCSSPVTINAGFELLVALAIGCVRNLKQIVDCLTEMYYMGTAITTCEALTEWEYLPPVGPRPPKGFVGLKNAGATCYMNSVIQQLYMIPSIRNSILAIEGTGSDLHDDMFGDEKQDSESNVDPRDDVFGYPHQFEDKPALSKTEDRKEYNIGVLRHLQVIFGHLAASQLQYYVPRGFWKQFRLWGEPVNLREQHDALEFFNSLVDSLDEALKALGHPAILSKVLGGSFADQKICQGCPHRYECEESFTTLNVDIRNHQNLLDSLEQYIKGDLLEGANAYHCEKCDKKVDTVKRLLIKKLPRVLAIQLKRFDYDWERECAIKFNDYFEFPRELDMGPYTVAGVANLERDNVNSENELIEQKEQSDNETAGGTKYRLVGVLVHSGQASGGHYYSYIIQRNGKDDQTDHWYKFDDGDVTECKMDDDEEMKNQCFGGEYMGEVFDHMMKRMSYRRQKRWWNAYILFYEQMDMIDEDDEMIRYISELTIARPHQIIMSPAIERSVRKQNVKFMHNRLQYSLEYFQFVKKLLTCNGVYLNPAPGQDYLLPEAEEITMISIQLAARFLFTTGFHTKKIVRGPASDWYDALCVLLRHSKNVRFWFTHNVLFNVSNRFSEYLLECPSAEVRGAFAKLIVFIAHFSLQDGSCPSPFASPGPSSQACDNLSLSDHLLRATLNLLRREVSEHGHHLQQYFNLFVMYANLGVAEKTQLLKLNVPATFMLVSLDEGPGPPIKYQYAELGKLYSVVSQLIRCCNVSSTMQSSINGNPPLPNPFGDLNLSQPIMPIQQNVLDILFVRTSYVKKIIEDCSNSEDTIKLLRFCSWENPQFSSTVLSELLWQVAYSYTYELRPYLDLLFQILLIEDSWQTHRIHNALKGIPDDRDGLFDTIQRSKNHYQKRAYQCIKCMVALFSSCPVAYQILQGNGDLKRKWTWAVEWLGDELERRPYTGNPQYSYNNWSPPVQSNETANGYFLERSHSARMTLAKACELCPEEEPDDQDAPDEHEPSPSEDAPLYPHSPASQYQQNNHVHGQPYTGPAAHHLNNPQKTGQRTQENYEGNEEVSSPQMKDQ
# Outline: (§1)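 Labelled DUBs were enriched with NeutrAvidin, digested with LysC and trypsin, and run by diaPASEF LC-MS/MS. The labelling used Biotin-Ahx-Ub-VS at 0.5 µM final for 1 h on HEK293T lysate (495 µg per sample) previously treated in triplicate with fragment at 200 µM or vehicle for 3 h. Values are average log2 fragment/vehicle ratios by unpaired t-test on global-median-normalised Spectronaut quantities of proteins with ≥2 unique peptides.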
# UniProt P51784 = molecular target: UniProt P51784
# Sequence of UniProt P51784 (P51784 whole entry): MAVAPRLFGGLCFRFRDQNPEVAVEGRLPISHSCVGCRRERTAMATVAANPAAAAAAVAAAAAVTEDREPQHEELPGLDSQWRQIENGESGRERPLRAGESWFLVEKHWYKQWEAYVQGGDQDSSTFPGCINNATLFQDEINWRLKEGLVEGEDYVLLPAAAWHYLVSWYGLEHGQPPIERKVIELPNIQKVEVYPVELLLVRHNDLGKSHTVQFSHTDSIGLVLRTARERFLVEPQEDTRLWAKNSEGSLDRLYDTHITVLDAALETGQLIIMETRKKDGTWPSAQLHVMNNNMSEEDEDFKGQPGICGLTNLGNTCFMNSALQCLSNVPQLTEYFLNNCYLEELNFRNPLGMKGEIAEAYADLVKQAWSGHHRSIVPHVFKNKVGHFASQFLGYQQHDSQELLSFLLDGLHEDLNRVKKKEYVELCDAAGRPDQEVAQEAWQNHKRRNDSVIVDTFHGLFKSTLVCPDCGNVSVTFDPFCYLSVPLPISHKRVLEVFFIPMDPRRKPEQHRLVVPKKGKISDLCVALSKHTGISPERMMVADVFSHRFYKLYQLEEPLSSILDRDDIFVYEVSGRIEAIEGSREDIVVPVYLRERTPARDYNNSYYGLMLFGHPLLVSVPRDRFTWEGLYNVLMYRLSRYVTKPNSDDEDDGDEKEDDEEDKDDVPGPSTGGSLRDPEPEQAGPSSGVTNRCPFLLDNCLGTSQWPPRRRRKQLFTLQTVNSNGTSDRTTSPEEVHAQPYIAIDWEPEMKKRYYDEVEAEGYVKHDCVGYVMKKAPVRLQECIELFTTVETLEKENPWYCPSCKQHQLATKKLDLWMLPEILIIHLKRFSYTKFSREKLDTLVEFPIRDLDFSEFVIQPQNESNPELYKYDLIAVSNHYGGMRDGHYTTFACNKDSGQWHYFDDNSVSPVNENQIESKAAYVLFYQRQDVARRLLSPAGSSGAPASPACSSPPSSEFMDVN
# Outline: as §1
# UniProt Q5T2D3 = molecular target: T1, UniProt Q5T2D3
# T1 sequence (whole entry): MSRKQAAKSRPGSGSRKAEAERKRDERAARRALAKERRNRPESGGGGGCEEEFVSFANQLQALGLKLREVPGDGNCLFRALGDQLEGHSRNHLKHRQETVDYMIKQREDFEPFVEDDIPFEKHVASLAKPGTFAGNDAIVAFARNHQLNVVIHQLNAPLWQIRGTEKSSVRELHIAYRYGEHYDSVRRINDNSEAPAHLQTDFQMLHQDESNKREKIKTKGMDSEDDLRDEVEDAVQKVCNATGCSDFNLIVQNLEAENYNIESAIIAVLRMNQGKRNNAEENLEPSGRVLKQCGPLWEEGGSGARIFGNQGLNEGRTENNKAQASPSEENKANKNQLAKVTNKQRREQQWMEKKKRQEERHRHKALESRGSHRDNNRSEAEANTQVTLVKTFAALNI
# Outline: as §1
# UniProt Q8TE49 = molecular target: T2, UniProt Q8TE49
# T2 sequence (whole entry): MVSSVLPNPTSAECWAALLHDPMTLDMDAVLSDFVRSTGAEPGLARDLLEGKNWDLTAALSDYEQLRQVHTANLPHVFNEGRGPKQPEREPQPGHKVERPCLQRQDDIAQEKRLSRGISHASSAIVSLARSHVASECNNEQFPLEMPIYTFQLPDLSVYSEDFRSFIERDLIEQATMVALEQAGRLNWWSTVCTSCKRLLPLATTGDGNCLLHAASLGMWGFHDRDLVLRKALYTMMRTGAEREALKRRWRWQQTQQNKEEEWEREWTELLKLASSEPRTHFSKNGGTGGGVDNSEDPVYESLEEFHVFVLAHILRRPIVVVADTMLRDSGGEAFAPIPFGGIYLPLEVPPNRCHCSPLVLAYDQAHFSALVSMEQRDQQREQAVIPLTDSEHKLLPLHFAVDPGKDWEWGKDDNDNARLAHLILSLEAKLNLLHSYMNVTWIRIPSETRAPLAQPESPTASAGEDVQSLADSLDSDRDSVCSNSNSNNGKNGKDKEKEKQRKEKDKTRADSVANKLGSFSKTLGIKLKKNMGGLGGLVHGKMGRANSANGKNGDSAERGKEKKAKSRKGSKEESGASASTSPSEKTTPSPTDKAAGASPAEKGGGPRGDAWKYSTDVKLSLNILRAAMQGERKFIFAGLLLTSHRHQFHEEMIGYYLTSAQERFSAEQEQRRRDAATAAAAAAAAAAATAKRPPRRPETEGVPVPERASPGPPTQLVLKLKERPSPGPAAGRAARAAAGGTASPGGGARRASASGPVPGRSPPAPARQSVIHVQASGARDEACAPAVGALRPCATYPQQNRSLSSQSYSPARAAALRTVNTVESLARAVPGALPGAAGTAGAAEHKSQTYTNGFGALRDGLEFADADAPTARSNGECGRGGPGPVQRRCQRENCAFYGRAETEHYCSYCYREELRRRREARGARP
# Outline: as §1
# UniProt Q9P2H5 = molecular target: T3, UniProt Q9P2H5
# T3 sequence (whole entry): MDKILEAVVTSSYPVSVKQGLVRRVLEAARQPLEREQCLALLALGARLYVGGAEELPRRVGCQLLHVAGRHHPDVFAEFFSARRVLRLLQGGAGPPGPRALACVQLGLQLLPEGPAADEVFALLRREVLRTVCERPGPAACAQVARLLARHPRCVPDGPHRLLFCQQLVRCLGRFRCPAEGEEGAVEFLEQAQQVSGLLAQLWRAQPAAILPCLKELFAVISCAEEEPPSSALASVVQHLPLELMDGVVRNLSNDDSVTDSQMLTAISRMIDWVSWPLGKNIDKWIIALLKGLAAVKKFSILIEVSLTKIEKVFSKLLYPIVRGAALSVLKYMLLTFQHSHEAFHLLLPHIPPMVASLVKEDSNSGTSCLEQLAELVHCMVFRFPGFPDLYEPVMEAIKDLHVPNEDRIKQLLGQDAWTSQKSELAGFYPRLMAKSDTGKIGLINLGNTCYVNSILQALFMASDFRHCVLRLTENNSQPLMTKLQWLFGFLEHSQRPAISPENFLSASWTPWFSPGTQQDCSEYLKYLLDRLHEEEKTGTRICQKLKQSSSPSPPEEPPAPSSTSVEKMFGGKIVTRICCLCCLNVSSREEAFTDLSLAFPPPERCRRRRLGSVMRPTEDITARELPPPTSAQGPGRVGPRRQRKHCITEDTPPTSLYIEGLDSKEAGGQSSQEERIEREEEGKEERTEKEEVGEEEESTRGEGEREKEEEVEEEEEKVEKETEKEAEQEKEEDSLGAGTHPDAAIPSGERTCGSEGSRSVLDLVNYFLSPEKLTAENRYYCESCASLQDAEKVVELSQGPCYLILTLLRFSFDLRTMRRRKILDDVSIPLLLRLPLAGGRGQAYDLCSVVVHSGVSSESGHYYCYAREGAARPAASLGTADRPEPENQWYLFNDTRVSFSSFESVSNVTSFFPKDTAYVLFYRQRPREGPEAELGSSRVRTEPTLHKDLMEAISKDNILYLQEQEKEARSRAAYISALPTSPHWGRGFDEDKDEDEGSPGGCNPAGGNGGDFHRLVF
# Outline: as §1
# UniProt Q9UGI0 = molecular target: T4, UniProt Q9UGI0
# T4 sequence (whole entry): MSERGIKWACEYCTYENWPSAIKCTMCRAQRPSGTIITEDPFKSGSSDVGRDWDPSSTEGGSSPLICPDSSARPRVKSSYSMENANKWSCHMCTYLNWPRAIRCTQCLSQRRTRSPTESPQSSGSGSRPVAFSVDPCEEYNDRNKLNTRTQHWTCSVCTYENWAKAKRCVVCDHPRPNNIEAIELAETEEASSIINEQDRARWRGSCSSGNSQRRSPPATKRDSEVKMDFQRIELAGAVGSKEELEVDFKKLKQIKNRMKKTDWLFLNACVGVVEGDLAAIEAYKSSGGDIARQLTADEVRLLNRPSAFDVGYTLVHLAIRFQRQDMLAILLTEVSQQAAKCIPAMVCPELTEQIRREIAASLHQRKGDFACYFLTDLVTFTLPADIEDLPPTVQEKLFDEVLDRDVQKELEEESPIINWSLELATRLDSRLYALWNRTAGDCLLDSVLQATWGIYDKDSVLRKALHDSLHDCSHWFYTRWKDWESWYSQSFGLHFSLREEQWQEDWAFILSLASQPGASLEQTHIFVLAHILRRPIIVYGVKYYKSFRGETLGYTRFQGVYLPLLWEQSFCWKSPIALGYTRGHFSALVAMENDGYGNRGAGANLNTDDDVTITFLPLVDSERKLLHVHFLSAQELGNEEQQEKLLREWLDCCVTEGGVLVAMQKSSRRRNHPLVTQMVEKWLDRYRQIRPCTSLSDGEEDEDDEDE
# Outline: as §1
# YOD1 = molecular target: T5, YOD1 (UniProt Q5VVQ6)
# T5 sequence (whole entry): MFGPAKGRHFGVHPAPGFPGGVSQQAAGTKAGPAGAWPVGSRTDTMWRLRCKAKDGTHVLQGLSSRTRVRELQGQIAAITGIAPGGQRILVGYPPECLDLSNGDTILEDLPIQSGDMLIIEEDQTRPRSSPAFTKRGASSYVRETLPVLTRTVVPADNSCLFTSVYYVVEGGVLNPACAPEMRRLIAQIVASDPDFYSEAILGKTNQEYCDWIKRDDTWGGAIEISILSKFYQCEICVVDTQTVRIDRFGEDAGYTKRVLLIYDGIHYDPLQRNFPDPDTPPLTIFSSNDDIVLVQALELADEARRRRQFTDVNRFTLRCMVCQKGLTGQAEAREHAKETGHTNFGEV
# Outline: as §1
Structure (SMILES),log2 ratio of Biotin-Ahx-Ub-VS probe labelling (UniProt O00507),log2 ratio of Biotin-Ahx-Ub-VS probe labelling (UniProt P51784),log2 ratio of Biotin-Ahx-Ub-VS probe labelling (UniProt Q5T2D3),log2 ratio of Biotin-Ahx-Ub-VS probe labelling (UniProt Q8TE49),log2 ratio of Biotin-Ahx-Ub-VS probe labelling (UniProt Q9P2H5),log2 ratio of Biotin-Ahx-Ub-VS probe labelling (UniProt Q9UGI0),log2 ratio of Biotin-Ahx-Ub-VS probe labelling (YOD1)
CN(CCc1ncc(Br)cn1)C(=O)CCl.Cl,-0.225,-0.0725,-0.508,-1.75 (active),-0.437,-0.752,0.0394
CNC(=O)C1CCN(C(=O)CCl)CC1,-0.581,0.091,0.0899,-0.129,0.179,0.0343,-0.239
Cl.Cn1cnc2cc(CNC(=O)CCl)ccc21,0.245,-0.209,-0.0728,-0.354,-0.126,-0.308,0.0476
CC(NC(=O)CCl)c1cc2n(n1)CCCC2.Cl (centres undefined),0.229,0.0045,0.0101,-0.631,-0.0486,0.22,-0.00538
Cc1cc(C(=O)NC2CCN(C(=O)CCl)CC2)no1,-0.438,-0.169,-0.252,-0.394,0.0224,-0.0524,-0.256
O=C(CCl)N1CCCC1c1ccsc1 (centres undefined),-0.118,-0.115,-0.188,-0.72,-0.412,-1.53 (active),0.14
Cc1cccc2nc(CCNC(=O)CCl)cn12.Cl,-0.595,-0.113,-0.351,-0.764,-0.327,-0.846,-0.336
CN1C(=O)c2ccc(NC(=O)CCl)cc2C1=O,-0.092,-0.0657,-0.265,-1.43 (active),-0.23,-0.559,-0.0267
O=C(CCl)N1CCC(C(O)c2ccc(F)cc2)CC1 (centres undefined),-0.0622,0.5,-0.0566,-0.301,0.167,-0.181,-0.00174
N#Cc1cnn(-c2ccccc2)c1NC(=O)CCl,-0.331,-0.12,-0.209,-1.4 (active),-0.407,-1.04 (active),-0.327
O=C(CCl)N1CCC(c2ccn[nH]2)C1 (centres undefined),-0.147,-0.136,-0.179,-0.464,-0.282,-0.767,0.0756
CCN(Cc1ccc(C#N)cc1F)C(=O)CCl,-0.396,-0.331,-0.313,-0.525,-0.207,-1.27 (active),-0.251
CC1CN(c2ccc(NC(=O)CCl)cc2)CC(C)O1 (centres undefined),-0.0662,0.0387,-0.298,-0.392,-0.0224,-0.221,-0.123
CC1Cc2ccccc2N1C(=O)CCl (centres undefined),-0.438,-0.254,-0.151,-0.28,-0.127,-0.604,-0.114
O=C(CCl)NC1CCC(C(F)(F)F)CC1 (centres undefined),-0.728,0.104,-0.211,-0.706,0.159,-0.54,-0.348
Cc1cccc(N2CCC(NC(=O)CCl)C2=O)c1 (centres undefined),0.294,-0.28,-0.334,-0.961,-0.395,-0.883,-0.459
Cc1noc(C)c1CNC(=O)CCl,-0.346,-0.582,-0.715,-1.28 (active),-0.835,-1.01 (active),-0.752
O=C(CCl)NCCC1COCCO1 (centres undefined),-0.31,0.182,-0.163,-0.547,-0.0395,-0.194,-0.308
CC(NC(=O)CCl)c1noc(Cc2ccccc2)n1 (centres undefined),-0.447,-0.0798,-0.347,-0.443,-0.534,-0.904,-0.247
CC1CCc2onc(CNC(=O)CCl)c2C1 (centres undefined),0.195,0.152,-0.305,-0.691,-0.252,-0.538,0.146
O=C(CCl)Nc1nnc(CC(F)(F)F)o1,-0.0948,-6e-05,-0.844,-0.179,-0.149,-0.304,0.0603
O=C(CCl)N1CCCC2CCCCC21 (centres undefined),-0.0343,0.035,-0.0557,-0.126,-0.193,-0.134,0.0864
